Drawing on PubChem BioAssay (Tox21), this text covers Potency for 27 molecules.

Records with an inconclusive call do not appear. A call without a number means that no potency is given here. Activity calls are given as the source filed them. Calls follow the shape of the dose curve; as a rule, active = well fitted activation curve with a large enough effect in the signal ratio in the repeat runs (not every such curve was filed as active); inconclusive = weak or mixed curves, or effect the other way; inactive = no such curve, though single readings can be large or run the other way; the % refers to the signal ratio.

Glucocorticoid receptor (Homo sapiens), sequence (P04150 whole entry, looked up): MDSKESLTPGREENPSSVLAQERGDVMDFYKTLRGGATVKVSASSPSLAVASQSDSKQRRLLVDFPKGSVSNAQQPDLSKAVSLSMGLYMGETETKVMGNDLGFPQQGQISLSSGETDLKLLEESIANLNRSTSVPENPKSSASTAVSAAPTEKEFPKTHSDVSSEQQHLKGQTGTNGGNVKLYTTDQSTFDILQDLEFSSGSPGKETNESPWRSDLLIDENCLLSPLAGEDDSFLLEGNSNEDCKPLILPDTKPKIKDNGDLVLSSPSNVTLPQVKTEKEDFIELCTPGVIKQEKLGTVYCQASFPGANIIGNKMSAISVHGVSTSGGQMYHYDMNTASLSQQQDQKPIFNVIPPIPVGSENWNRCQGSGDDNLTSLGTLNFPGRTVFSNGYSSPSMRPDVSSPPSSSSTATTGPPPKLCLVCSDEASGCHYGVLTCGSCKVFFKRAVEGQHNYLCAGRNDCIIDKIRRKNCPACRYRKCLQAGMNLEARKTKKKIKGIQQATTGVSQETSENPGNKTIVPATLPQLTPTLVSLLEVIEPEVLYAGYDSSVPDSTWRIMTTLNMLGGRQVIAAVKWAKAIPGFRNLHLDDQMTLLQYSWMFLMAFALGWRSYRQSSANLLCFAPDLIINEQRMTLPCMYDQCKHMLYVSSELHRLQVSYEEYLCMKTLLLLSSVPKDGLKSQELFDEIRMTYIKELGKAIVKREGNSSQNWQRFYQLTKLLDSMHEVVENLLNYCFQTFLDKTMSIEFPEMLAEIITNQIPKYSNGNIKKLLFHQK

For the assay, the target named is Glucocorticoid receptor (Homo sapiens) (UniProt P04150). The assay is described as follows: qHTS assay to identify small molecule agonists of the glucocorticoid receptor (GR) signaling pathway (AID 720691). The following applies: GR-bla HeLa, beta-lactamase reporter ratio, 18 h; series mostly up to 62.4 µM. The gist of the method:
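Measures GR pathway activation through a GRE-beta-lactamase reporter stably integrated in HeLa cells, with 18 h compound treatment at 37 C and fluorescence detection using a FRET substrate.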
For orientation: qHTS replaces the single test concentration by a dilution series.
Consider `CCCCOCCOP(=O)(OCCOCCCC)OCCOCCCC`, for which the Potency result is “inactive”.

With `N[C@@H](Cc1ccc(N(CCCl)CCCl)cc1)C(=O)O`, the Potency result was “inactive”.

With `CCC(=O)O[C@H]1CC[C@H]2[C@@H]3CCC4=CC(=O)CC[C@]4(C)[C@H]3CC[C@]12C`, the Potency entry was “inactive”.

For `Nn1cnnc1`, the Potency result was “inactive”.

As to `c1ccc(N=Nc2ccccc2)cc1`, the Potency entry is “inactive”.

As for `OCC(O)CO`, the Potency entry is “inactive”.

Regarding `COc1ccc(C=O)cc1`, the Potency result was “inactive”.

As for `c1ccc(NNc2ccccc2)cc1`, the Potency entry is “inactive”.

Consider `C[C@]12CCC(=O)C(O)=C1CC[C@@H]1[C@@H]2CC[C@]2(C)C(=O)CC[C@@H]12`, for which the Potency result is “inactive”.

Take `CCCCN(CCCC)N=O`: the Potency entry is “inactive”.

Regarding `C=CCN(CC=C)C(=O)C(Cl)Cl`, the Potency entry was “inactive”.

`CCOP(=S)(OCC)O/N=C(\C#N)c1ccccc1`: the Potency result was “inactive”.

Turning to `N#CCCCl`, the Potency entry is “inactive”.

Consider `CCN(CC)C(=O)SCc1ccc(Cl)cc1`, for which the Potency entry was “inactive”.

Turning to `COP(=O)(OC)OC`, the Potency result is “inactive”.

Consider `CN(C)C(=O)Nc1ccc(Cl)cc1`, for which the Potency entry is “inactive”.

For `Oc1cc(Cl)ccc1Oc1ccc(Cl)cc1Cl`, the Potency entry is “inactive”.

For the molecule `Nc1ccc(Cl)cc1N`, the Potency result is “inactive”.

Turning to `COP(=S)(OC)Oc1cc(Cl)c(Cl)cc1Cl`, the Potency entry was “inactive”.

Take `CC(C)C(=O)OCC(C)(C)C(OC(=O)C(C)C)C(C)C` (configuration not stated): the Potency entry is “inactive”.

Consider `C#C[C@]1(O)CC[C@H]2[C@@H]3CCC4=CC(=O)CC[C@]4(C)[C@H]3CC[C@@]21C`, for which the Potency entry was “inactive”.

As for `NNC(N)=S`, the Potency entry is “inactive”.

As for `Oc1c(Cl)c(Cl)c(Cl)c(Cl)c1Cl`, the Potency entry is “inactive”.

Consider `CCCCCCOC(=O)c1ccccc1C(=O)OCCCCCC`, for which the Potency result is “inactive”.

For the molecule `Cc1cc(Cl)ccc1OCCCC(=O)O`, the Potency entry was “inactive”.

As for `CC(C)N(C(=O)SCC(Cl)=C(Cl)Cl)C(C)C`, the Potency result is “inactive”.

`CCCCC(CC)COC(=O)c1ccc(C(=O)OCC(CC)CCCC)c(C(=O)OCC(CC)CCCC)c1` (configuration not stated): the Potency entry is “inactive”.
